In PubChem BioAssay (Tox21):
“And” between values parts separate entries of the source, which are not always exact repeats. Equal values may be shown once. Inconclusive results are not listed. Where a call stands in place of a potency, no number is given. The source made the active and inactive calls. Calls follow the shape of the full dose curve.

target: D(2) dopamine receptor (Homo sapiens) (UniProt P14416); test: Dopamine D2 receptor (DRD2) small molecule agonists, cell-based qHTS assay (AID 1963594); details: HEK293-DRD2 cAMP HTRF, agonist mode, 30 min; series mostly up to 92.4 µM; also: nearly all actives have a fitted effect of over 35% in size
Sequence (P14416 whole entry, looked up): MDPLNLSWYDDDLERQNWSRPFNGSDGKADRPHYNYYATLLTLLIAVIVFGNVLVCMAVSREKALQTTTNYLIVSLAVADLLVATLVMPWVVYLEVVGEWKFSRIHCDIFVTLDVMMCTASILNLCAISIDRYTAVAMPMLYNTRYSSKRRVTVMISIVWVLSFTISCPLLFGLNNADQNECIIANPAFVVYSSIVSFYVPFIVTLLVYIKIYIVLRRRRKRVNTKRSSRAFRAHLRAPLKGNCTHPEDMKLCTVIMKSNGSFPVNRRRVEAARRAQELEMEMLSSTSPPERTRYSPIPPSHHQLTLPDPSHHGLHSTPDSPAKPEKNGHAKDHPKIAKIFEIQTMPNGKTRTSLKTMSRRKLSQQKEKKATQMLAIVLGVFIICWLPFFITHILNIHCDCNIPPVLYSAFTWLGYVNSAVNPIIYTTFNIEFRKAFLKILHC
Description: National Center for Advancing Translational Sciences [NCATS]
Division of Preclinical Innovation [DPI]
U.S. Environmental Protection Agency [EPA]
National Institutes of Environmental Health Sciences [NIEHS]
National Toxicology Program [NTP]
U.S. Food and Drug Administration [FDA]
DRD2 is the D2 subtype of the dopamine receptor, which is coupled to Gi subtype of G protein-coupled receptor. This G protein-coupled receptor inhibits adenylyl cyclase activity. The DRD2-HEK293 cell line stably expressing D2 dopamine receptor can be used for screening agonists and antagonists of interactions between D2 and its ligands. The Hek293-DRD2 cAMP assay is based on HTRF technology. It measures changes of cAMP accumulation in response to Gi coupled GPCR activation or inhibition.
Tox21 Assay Protocol Summary:
DRD2-Hek293 cells were dispensed at 600 cells/3uL/well in 1536-well white plates using a Multidrop Dispenser. After the assay plates were incubated at a 37 C/5% CO2 incubator for 24 h, 1 uL of Ro20-1724 at final concentration of 0.1 mM was transferred to the assay plate by a Flying Reagent Dispenser. Following Ro20-1724 addition, 23 nL of compound dissolved in DMSO, positive controls or DMSO only was added to the assay plates via Wako pintool station. The assay plates were incubated at room temperature for 10 min. Next, 1 uL of NKH477 at 200nM was added into the plates. After the assay plates were incubated at room temperature for an additional 30 min, 2.5 ul/well of cAMP-d2 and 2.5 ul/well of anti-cAMP-cryptate were added respectively into the assay plates using a Flying Reagent Dispenser. The plates were incubated at room temperature for 1 h. The fluorescence intensity in the plates was measured at 340 nm excitation and 665 & 620 nm emission by an Envision plate reader.
Potency is read from the fitted curve at half-maximal effect.

SMILES	Potency
Cc1cc(C)c(C)cc1C	inactive
Cc1cc(=O)[nH]c(C(C)C)n1	inactive
OC[C@H]1O[C@H](O[C@]2(CCl)O[C@H](CCl)[C@@H](O)[C@@H]2O)[C@H](O)[C@@H](O)[C@H]1Cl	inactive
Cc1c(N(C)C)c(=O)n(-c2ccccc2)n1C	inactive
CC[N+](CC)(CC(=O)Nc1c(C)cccc1C)Cc1ccccc1	inactive
O=c1cc[nH]c(=S)[nH]1	inactive
CCCc1c(OCCCCc2nn[nH]n2)ccc(C(C)=O)c1O	inactive
CC(COc1ccccc1)N(CCCl)Cc1ccccc1 (stereo not given)	13.2 µM (active) and 7.22 µM (active)
Cc1cc(C)nc(NS(=O)(=O)c2ccc(N)cc2)n1	inactive
CCCCC(CC)COC(=O)CS (stereo not given)	inactive
CC(=O)CCC(=O)O	inactive
O=C(O)c1[nH]n(-c2ccc(S(=O)(=O)O)cc2)c(=O)c1N=Nc1ccc(S(=O)(=O)O)cc1	inactive
C1CNCCN1	inactive
C[Si]1(C)O[Si](C)(C)O[Si](C)(C)O[Si](C)(C)O1	inactive
C/C=C/C=C/C(=O)O	inactive
O=C(O)C(=O)O	inactive
CCCCCCC=O	inactive
COC(=O)C(C)Oc1ccc(Oc2ncc(C(F)(F)F)cc2Cl)cc1 (stereo not given)	inactive
c1ccc2scnc2c1	inactive
C=C[C@@]1(C)CC(=O)[C@]2(O)[C@@]3(C)[C@@H](O)CCC(C)(C)[C@@H]3[C@H](O)[C@H](OC(C)=O)[C@@]2(C)O1	inactive

SMILES	Potency
NC(=O)N/N=C/c1ccc([N+](=O)[O-])o1	inactive
COC(=O)[C@H]1[C@H]2C[C@@H]3c4[nH]c5cc(OC)ccc5c4CCN3C[C@H]2C[C@@H](OC(=O)c2cc(OC)c(OC)c(OC)c2)[C@@H]1OC	inactive
CC(=O)OC/C=C(C)/C=C/C=C(C)/C=C/C1=C(C)CCCC1(C)C	inactive
C/C=C(C)/C=C/C=C(C)C	inactive
CC(=O)OCc1ccc2c(c1)OCO2	inactive
Cc1ccc(C)c(O)c1	inactive
CC(C)(N)CO	inactive
CC(=O)c1ccc(O)cc1	inactive
c1ccc2n[nH]nc2c1	inactive
CCN(CC)CCOC(=O)c1ccc(N)cc1	inactive
CCCCC(=O)O	inactive
CC[C@H](C)C(=O)O[C@H]1C[C@@H](C)C=C2C=C[C@H](C)[C@H](CC[C@@H]3C[C@@H](O)CC(=O)O3)[C@H]21	inactive
C[C@]12C=CC(=O)C=C1CC[C@@H]1[C@@H]2C(=O)C[C@@]2(C)[C@H]1CC[C@]2(O)C(=O)CO	inactive
Cc1cccc(O)c1C	inactive
CC(C)Cc1ccccc1	inactive
COc1ccc([C@@H]2CC(=O)c3c(O)cc(O[C@@H]4O[C@H](CO[C@@H]5O[C@@H](C)[C@H](O)[C@@H](O)[C@H]5O)[C@@H](O)[C@H](O)[C@H]4O)cc3O2)cc1OC	inactive
C=C(C)C(=O)OCCOC(=O)C(=C)C	inactive
O=C(O)CCCCC(=O)O	inactive
O=S(=O)(O)NC1CCCCC1	inactive
O=C(c1ccccc1)C(O)c1ccccc1 (stereo not given)	inactive
